Only some compounds are listed: those with a hit (about 2% of all), similar ones and a draw of the others.
Mcl1 Noxa PPI – Mcl-1/Noxa binding inhibitors, primary screen, biochemical, TR-FRET, 1536-well; Induced myeloid leukemia cell differentiation protein Mcl-1 (Homo sapiens), Q07820; TR-FRET Mcl-1/Noxa peptide binding, 2 h; inhibition, % at 21.7 µM; actives 1.5% (n = 220,000); AID 1022, 2008;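 active = compounds that cut the protein-peptide binding signal by more than 50% relative to plate controls in a single-dose test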;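 also: His-tagged Mcl-1 with rhodamine Noxa BH3 peptide and terbium anti-His antibody; 0% = Mcl-1 plus Noxa peptide wells and 100% = peptide-only wells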
Target sequence (Q07820 whole entry, looked up): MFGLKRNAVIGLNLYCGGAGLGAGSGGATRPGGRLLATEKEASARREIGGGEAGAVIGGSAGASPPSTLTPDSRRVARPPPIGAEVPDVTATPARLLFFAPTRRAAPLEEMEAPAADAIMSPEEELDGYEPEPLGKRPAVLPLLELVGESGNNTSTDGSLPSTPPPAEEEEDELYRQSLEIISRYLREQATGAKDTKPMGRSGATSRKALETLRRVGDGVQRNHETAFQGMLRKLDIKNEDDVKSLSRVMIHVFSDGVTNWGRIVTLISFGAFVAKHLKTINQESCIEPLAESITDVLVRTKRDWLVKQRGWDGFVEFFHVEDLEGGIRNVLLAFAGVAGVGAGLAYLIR
Bim-Mcl-1 – inhibitors of Bim peptide binding to Mcl-1, primary screen, biochemical, bead-based flow cytometry, multiplex. AID 1009, 2008. Bim peptide-Mcl-1 binding. Induced myeloid leukemia cell differentiation protein Mcl-1 (Homo sapiens), Q07820. inhibition, % at 10 µM. actives 0.1% (n = 190,000); in the data active = inhibition above about 40%;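 also: 0% = no compound tracer wells and 100% = peptide blocker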
Mcl1 Bid PPI – Mcl-1/Bid binding inhibitors, primary screen, biochemical, TR-FRET, 1536-well; TR-FRET Mcl-1/Bid-Dy647 peptide binding; inhibition, % at 21.7 µM; actives 0.97% (n = 220,000); Induced myeloid leukemia cell differentiation protein Mcl-1 (Homo sapiens), Q07820;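 active = compounds that cut the binding signal by more than half at the single screening dose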;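 also: His-tagged Mcl-1 with europium anti-His antibody binding Bid BH3 peptide; 0% = Mcl-1 plus peptide wells and 100% = peptide-only wells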
MCL1 BIM primary – inhibitors of MCL1 binding to BIM-BH3, primary screen, biochemical, fluorescence polarization | AID 2057, 2009 | GST-MCL1 / FITC-Bim-BH3 fluorescence polarization | actives 0.68% (n = 320,000) | inhibition, % at 10.9 µM | Induced myeloid leukemia cell differentiation protein Mcl-1 (Homo sapiens), Q07820;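 active = inhibition above the mean inhibition of all tested compounds plus 3 SD, set per campaign, cut at about 40% in these data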;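 also: 0% = DMSO wells and 100% = unlabeled Bim-BH3 peptide control; higher means more loss of mP so more displacement of Bim peptide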
Numbers without * were called inactive; x = not tested or not shown.

SMILES	Mcl1 Noxa PPI	Bim-Mcl-1	Mcl1 Bid PPI	MCL1 BIM primary
CCOC(=O)c1cc2c(=O)n3cccc(C)c3nc2n(Cc2ccco2)c1=NC(=O)c1cccnc1	68.8*	13.0	-13.8	x
Cc1nn(CCO)c(N)c1C1(O)C(=O)Nc2c(Cl)cc(Cl)cc21 (stereo unspecified)	28.9	0.0	-8.8	-7.5
COc1ccc(/C=N/Nc2ncnc3c2[nH]c2ccccc23)c(OC)c1OC	54.8*	-5.0	48.6	-8.8
CCC(=O)N1CCc2cc(S(=O)(=O)CCC(=O)Nc3cccc(C)n3)ccc21	2.7	-3.0	-5.3	14.3
O=C(C1CCN(CC2CC=CCC2)CC1)N(CCc1ccccc1)Cc1ccccc1 (stereo unspecified)	25.0	-1.0	74.0*	5.6
Cc1cc(/C=C2/C(=O)NN(c3ccccc3)C2=O)c(C)n1-c1cccc(O)c1	86.6*	-7.0	-20.2	8.1
CC1(C)CC(NC(=O)COc2ccc([N+](=O)[O-])cc2)CC(C)(C)N1	21.8	68.0*	-12.3	6.3
O=C(O)[C@@H]1[C@@H]2C[C@@H]2CN1c1ncccc1[N+](=O)[O-]	19.4	-1.0	-32.2	46.9*
O=C(C1=C[C@@H](c2ccc3c(c2)OCO3)C[C@@H](OCCCCO)O1)N1CCN(Cc2ccc3c(c2)OCO3)CC1	3.3	-4.0	14.1	-2.0
C=CCc1cccc2cc(C(=O)Nc3ccc(S(=O)(=O)Nc4nnc(CC)s4)cc3)c(=O)oc12	107.5*	-5.0	72.0*	4.7
CSc1nc(SCC(=O)NCc2ccco2)c2c3c(sc2n1)CN(C)CC3	83.7*	2.0	33.8	29.7
CCN(CC)CCOC(=O)c1ccc(N/C=C(/C#N)c2nc(-c3ccc4c(c3)OCO4)cs2)cc1	69.0*	x	63.5*	10.1
Oc1ccc(/C=N/Nc2cccc3cccnc23)c(O)c1	61.5*	0.0	-39.4	11.9
C=CCn1c(N2CCCCCC2)nc2c1c(=O)n(C)c(=O)n2C	97.7*	0.0	41.2	5.6
COc1ccc(CN2C(=O)c3cccc4cccc2c34)cc1F	x	x	x	2.9
CC(C)N1CCc2c(sc(NC(=O)c3cc4cc([N+](=O)[O-])ccc4s3)c2C(N)=O)C1	76.3*	1.0	35.1	x
COCCNC(=O)c1cc(-c2ccc(-c3ccccc3)cc2)nc2ccccc12	x	x	x	-3.1
N#Cc1cnn(-c2cccc(Cl)c2)c1-n1cccc1	5.5	x	-8.9	-4.0
Cc1nnc(N2C(=O)C(O)=C(C(=O)c3ccco3)C2c2ccc(F)cc2)s1 (stereo unspecified)	21.2	1.0	-7.5	26.8
Cc1nc(-c2ccccn2)sc1C(=O)Nc1ccc(F)cc1F	-1.3	1.0	-6.3	0.9
COCc1c(C(=O)NC(C)c2ccc(S(N)(=O)=O)cc2)oc2ccccc12 (stereo unspecified)	x	x	x	0.6
CN(C)S(=O)(=O)c1ccc(S(=O)(=O)NCc2cccs2)cc1	x	x	x	2.1
CCCCNC(=O)CCc1nc2cccnc2n1Cc1ccc(OC)cc1	0.7	-1.0	-1.5	-1.6
O=C(c1cc(COc2cccc(C(F)(F)F)c2)on1)N1CCC(Oc2cccnc2)CC1	x	x	x	-3.6
O=C1/C(=C\c2cccc(O)c2O)SC(=S)N1Cc1ccccc1	x	x	x	15.7
SMILES	Mcl1 Noxa PPI	Bim-Mcl-1	Mcl1 Bid PPI	MCL1 BIM primary
CCN(CC)Cc1cc2[nH]c3c4ccc(Cl)cc4ncc3c2cc1OC	62.7*	x	7.3	x
O=[N+]([O-])c1cc(Cl)cc(/C=N/Nc2nc3ccccc3s2)c1O	66.7*	-1.0	-14.7	8.5
CN1CCC(N(C)CC(=O)Nc2ccc3c(c2)OC(F)(F)O3)CC1	28.8	x	59.8*	6.8
CCOC(=O)C1(Cc2ccc(Cl)cc2)CCN(C(=O)CCc2ccncc2)CC1	7.9	0.0	-20.9	13.7
O=C(C1CC(=O)N(c2ccc3c(c2)OCCO3)C1)N1CCCC(C(F)(F)F)C1 (stereo unspecified)	x	x	x	-14.0
CCOC(=O)c1ccccc1NC(=O)c1ccc2nc[nH]c2c1	x	x	x	0.2
COc1cc2c(cc1NC(=S)NC(=O)/C=C/c1ccc(OC)c(OC)c1)oc1ccccc12	47.4	1.0	62.2*	x
O=C(/C=C/c1ccc(Br)cc1)NC(=S)Nc1ccc(S(=O)(=O)Nc2nccs2)cc1	52.3*	-2.0	58.5*	7.4
Nc1ccc(Nc2nc(-c3cc4ccccc4oc3=O)cs2)cc1	58.7*	0.0	-30.7	3.5
Cc1[nH]n(-c2ccccc2)c(=O)c1C(c1ccccc1[N+](=O)[O-])C(C#N)C#N (stereo unspecified)	x	x	x	10.2
COc1ccccc1CC(=O)Nc1ccc2c(c1)C(=O)NC2=O	-6.4	2.0	-16.3	5.8
O=C(CN1CCN(c2ccc(O)cc2)CC1)Nc1cc(S(=O)(=O)N2CCCC2)ccc1Cl	56.9*	-1.0	-90.9	21.8
CC1CN(C(=O)c2ccc(-c3cccc(C(F)(F)F)c3)o2)CC(C)O1 (stereo unspecified)	x	x	x	-6.3
CCN(CC)c1ccc(NC(=O)c2cnn(CC)c2)cc1	66.1*	-3.0	17.9	2.3
COc1ccc(S(=O)(=O)C(C#N)c2nc3ccccc3nc2N2CCC(C)CC2)cc1 (stereo unspecified)	x	x	x	46.8*
COc1cc(/C=C/C(=O)c2ccc3c(c2)OCCO3)cc(Br)c1OCC(=O)N(C)C	x	x	x	0.1
O=C(C1=C[C@@H](c2ccc(C(F)(F)F)cc2)C[C@@H](OCc2ccc(CO)cc2)O1)N1CCN(Cc2ccccc2)CC1	80.9*	0.0	-14.7	8.4
Cc1ccc(-c2cc(C(=O)NN3CCOCC3)c3cc(Br)ccc3n2)o1	56.7*	1.0	0.6	10.5
COC(=O)c1sc(-c2ccc(Cl)cc2)cc1NC(=O)c1ccccc1C(=O)O	-17.9	x	4.3	0.9
O=C(c1ccc(F)cc1)N1CCN(Cc2ccccc2Br)CC1	0.7	-9.0	59.8*	0.5
CC1(C)Oc2ccc(C(=O)NNC(=O)Nc3ccccc3)cc2NC1=O	x	x	x	4.8
CN(C)c1ccc(C(CC(=O)O)NC(=O)c2ccc(Cl)cc2)cc1 (stereo unspecified)	52.5*	2.0	-91.4	2.0
CC(C)C1Cc2c(sc3c2c(=O)n(-c2ccccc2)c2n[nH]c(=S)n32)CO1 (stereo unspecified)	20.3	x	-69.4	-16.6
NC(=O)c1ccc[n+]([C@H]2O[C@@H](COP(=O)([O-])OP(=O)(O)OC[C@H]3O[C@@H](n4cnc5c(N)ncnc54)[C@H](O)[C@@H]3O)[C@H](O)[C@@H]2O)c1	x	x	x	1.3
CCS(=O)(=O)N1CCN(C2CCC(c3ccccc3)CC2)CC1 (stereo unspecified)	9.7	0.0	54.4*	10.1
CNC(=O)c1sc(-c2ccccn2)nc1C	7.7	59.0*	-2.0	7.4
CN(Cc1ccccc1)C(=O)c1nc2ccccn2c1CN1CCC(N2CCOCC2)CC1	-3.5	x	-23.5	7.9
Cc1ccc(-c2ccc(/C=N/O)o2)cc1[N+](=O)[O-]	4.8	0.0	-2.6	5.9
Cc1ccc(-n2c3c(c(=O)[nH]c2=O)C(NS(=O)(=O)c2ccc(Cl)cc2)(C(F)(F)F)C(=O)N3)cc1 (stereo unspecified)	54.5*	-5.0	-55.0	2.6
O=C1NC(c2ccccc2Cl)=N/C1=C/c1ccco1	60.8*	x	-47.0	8.9

Screens: PubChem BioAssay, several laboratories
